The text below walks through data of PubChem BioAssay AID651558 (National Center for Advancing Translational Sciences (NCATS), 2012).

Where “and” joins values, the source holds several entries; their conditions need not be identical. Equal entries are not always repeated. About 480 (40%) of roughly 1,200 compounds were called active. Roughly 29% stayed inconclusive and do not appear here. The call rests on the fitted dose curve; in most records, active means well fitted inhibition curve with a large enough effect; inconclusive means small, poorly fitted or top-dose-only effect; inactive means no such curve, though single readings can be large or run the other way. The list shows a part of the results.
Potency means the concentration at half of the fitted maximal effect.

This experiment can be described thus: qHTS Assay to Find Inhibitors of Chronic Active B-Cell Receptor Signaling: Hit Validation in Primary Screen. Further: nearly all actives have a fitted effect of over 75% in size. The following applies: ABC-DLBCL IkB-luc/CBR ratio luminescence, 4 h; series mostly up to 46.1 µM. The essentials: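 Concentration series (3 nM to 46 uM) tested on TMD8 cells induced with doxycycline for 4 h. Filter-corrected green (IkBa fusion) over red (unfused) luciferase signal; Data were normalised to 10 uM MG-132 and untreated cell wells.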
For orientation: qHTS replaces the single test concentration by a dilution series.
With `COc1ccc([C@H]2CC(=O)C=C(c3ccc(OC)cc3OC)C2)cc1`, the Potency is 16.4 µM (active).
Regarding `Cc1ccccc1N=Nc1c(C)[nH]n(C(N)=S)c1=O`, the Potency result is “inactive”.
The result for `COc1ccc(CN2C[C@H]3CCCN3c3cc(Br)ccc3S2(=O)=O)cc1` reads 6.51 µM (active).
In the case of `CC1=NN(C(N)=S)C(=O)C1N=Nc1ccc(C)c(Br)c1` (configuration not stated) it was “inactive”; in that of `CC(C)Oc1ccccc1C1CC(=O)Nc2cc3c(cc21)OCCO3` (configuration not stated), 8.2 µM (active); in that of `CC(C)(C)NNC(=S)Nc1cccc(C(F)(F)F)c1`, “inactive”.
In the case of `Cc1ccc2[nH]c(-c3ccccc3)cc(=O)c2c1` it was 5.17 µM (active).
As to `COc1cc(OC)cc(-c2cc3cc4c(cc3cn2)OCO4)c1`, the Potency was 3.66 µM (active).
In the case of `Cc1cc2nc(/C=C/c3cccnc3)[nH]c2cc1C` it was 1.03 µM (active); in that of `COc1ccc(CCNCC(O)COc2cccc(Br)c2)cc1` (configuration not stated), “inactive”; in that of `CCOC(=O)C(C)N1C(=O)S/C(=C/c2cc(C)n(-c3ccccn3)c2C)C1=O` (configuration not stated), “inactive”.
In the case of `CCOC(=O)c1ccc(NC(=S)NNC(C)(C)C)cc1` it was “inactive”; in that of `Oc1cccc(Nc2nc(N3CCOCC3)nc(N3CCOCC3)n2)c1`, 8.2 µM (active).
In the case of `CC1CCC2C(=O)N(c3ccc(C(=O)Oc4cccc5cccnc45)cc3)C(=O)C2C1` (configuration not stated) it was “inactive”; in that of `CCCN1C(=O)C(=O)c2cc(Cl)ccc21`, 18.4 µM (active).
With `NC(=S)Nc1nc2ccccc2s1`, the Potency entry is “inactive”.
With `COc1ccc(C(=O)c2ccc(N(C)C)cc2)c2ccccc12`, the Potency was 3.26 µM (active).
In the case of `COc1ccccc1CNS(=O)(=O)c1ccc(-c2cc(C)no2)cc1` it was 13 µM (active); in that of `CC1CCC(n2c(=S)[nH]c3ccccc3c2=O)CC1` (configuration not stated), “inactive”.
The result for `CCOCCOC(=O)c1[nH]c2c(c1C)C(=O)CC(c1cccs1)C2` (configuration not stated) reads 2.59 µM (active).
In the case of `S=C(Nc1ccccc1)c1nc2ccccc2s1` it was “inactive”; in that of `CC(=O)c1ccsc1-c1c(C)cc2oc(=O)cc(-c3ccccc3)c2c1C`, “inactive”; in that of `CN(CC(=O)Nc1ccc2c(c1)OCCO2)Cc1nc2ccccc2c(=O)[nH]1`, “inactive”.
`COc1ccc(OC)c(C2C3=C(COC3=O)Nc3cc4c(cc32)OCO4)c1` (configuration not stated): the Potency is 0.366 µM (active).
In the case of `Nc1nc(Cl)nc2c1ncn2[C@@H]1O[C@H](CO)[C@@H](O)[C@H]1O` it was 0.92 µM (active).
In the case of `C/C(=N\NC(=S)NC1CCCCC1)c1ccc(C)o1` it was “inactive”; in that of `Cc1cccc(NS(=O)(=O)c2ccc(C3CCCCC3)cc2)n1`, “inactive”; in that of `C=CCn1c(SCc2c(C)noc2C)nc2ccccc2c1=O`, 14.6 µM (active).
The result for `COCCn1c(-c2cccc([N+](=O)[O-])c2)nc2c1c(=O)[nH]c(=O)n2Cc1ccccc1` reads “inactive”; that for `O=C(OCC(O)CO)c1ccccc1Nc1ccnc2cc(Cl)ccc12` (configuration not stated), 20.6 µM (active).
For the molecule `COC(=O)COc1cccc2c(=O)n(CC(=O)NCc3ccccc3)ccc12`, the Potency was 9.2 µM (active).
For `Cn1c(=O)n(C)c2cc(NS(=O)(=O)c3ccc(Br)s3)ccc21`, the Potency entry was “inactive”.
For the molecule `CCNC(=S)N/N=C(\C)c1ccc(Cl)s1`, the Potency result is “inactive”.
In the case of `Oc1ccc(-c2nc3cnccn3c2Nc2ccc3c(c2)OCCO3)cc1` it was 23.1 µM (active); in that of `Cc1ccc(/C=[N+](\[O-])c2ccc(N(C)C)cc2)c2nsnc12`, “inactive”.
In the case of `COc1cc2c(c(OC)c1OC)-c1ccc(OC)c(=O)cc1C(NC(C)=O)CC2` (configuration not stated) it was 0.206 µM (active); in that of `FC(F)(F)c1nnc2ccc(Cl)nn12`, “inactive”; in that of `Oc1ccc(Nc2nc(-c3cccnc3)cs2)cc1`, 16.4 µM (active).
The result for `O=C(COc1ccccc1-c1ccccc1)N/N=C/c1ccc2ccccc2c1` reads 0.651 µM (active); that for `COC(=O)c1ccc(CNC(=O)Cn2cnc3c(NCc4ccccc4)ncnc32)cc1`, “inactive”; that for `Cc1ccccc1OCCc1c(C)[nH]c(=S)[nH]c1=O`, 11.6 µM (active).
Consider `Cc1ccc(S(=O)(=O)N2CCN(C(=O)CSc3n[nH]c(N)n3)CC2)c(C)c1`, for which the Potency entry was “inactive”.
`COC1=CC(=O)CC(C)C12Oc1c(Cl)c(OC)cc(OC)c1C2=O` (configuration not stated): the Potency entry was “inactive”.
In the case of `Cc1csc(N/N=C/c2ccccn2)n1` it was “inactive”; in that of `NNC(=O)c1[nH]c2ccc(Cl)cc2c1-c1ccccc1`, “inactive”.
The result for `CC1CCc2c(sc(NC(=O)CSc3nc(N)cc(=O)[nH]3)c2C(N)=O)C1` (configuration not stated) reads 10.3 µM (active); that for `Cn1cccc1/C=C1\SC(=Nc2ccc(O)cc2)NC1=O`, 1.03 µM (active).
In the case of `Cc1cccc(-n2c3nc(=O)[nH]c(=O)c-3cc3cc([N+](=O)[O-])ccc32)c1` it was 7.31 µM (active); in that of `O=C(NC(=S)N1CCOCC1)c1cn(-c2ccccc2)nc1-c1ccccc1`, “inactive”; in that of `Cc1[nH]n(C(N)=S)c(=O)c1N=Nc1cccc(Cl)c1`, “inactive”.
For `C/C(Cl)=C\Cn1c(O)c(N=NC(N)=S)c2cc(Br)ccc21`, the Potency was 14.6 µM (active).
Regarding `O=S(=O)(Nc1cccc2ncccc12)c1cccs1`, the Potency is 5.8 µM (active).
In the case of `C#CCOc1ccc(C2C3=C(COC3=O)Nc3cc4c(cc32)OCO4)cc1OC` (configuration not stated) it was 0.146 µM (active); in that of `CCOC(=O)Cc1csc(NC(=S)NC(=O)c2ccccc2)n1`, “inactive”.
Regarding `COc1ccc2c(c1)C(C)=CC(C)(C)N2S(=O)(=O)c1ccc(NC(C)=O)cc1`, the Potency is 3.26 µM (active).
In the case of `CCN(c1cccc(C)c1)S(=O)(=O)c1ccc(-c2cc(C)no2)s1` it was 16.4 µM (active); in that of `Cc1onc(-c2ccccc2)c1C(=O)Nc1cc(C(F)(F)F)ccc1N1CCOCC1`, 20.6 µM (active); in that of `Oc1c(CN2CCN(c3ccccc3)CC2)cc(Br)c2cccnc12`, “inactive”.
The result for `COc1ccc(/C=N\NC(=O)c2ccccc2F)cc1COc1ccc(F)cc1F` reads 3.26 µM (active).
In the case of `COc1ccc(N/C=C/C(=O)c2cc(OC)c(OC)c(OC)c2)cc1` it was 7.31 µM (active); in that of `CCCNS(=O)(=O)c1cccc(C(=O)OCc2cc(=O)oc3cc(OC)ccc23)c1`, 9.2 µM (active); in that of `Cc1ccc(S(=O)(=O)Cc2ccc(C(=O)N3CCN(c4cccc(C)c4C)CC3)o2)cc1`, 5.17 µM (active) and 20.6 µM (active).
In the case of `COc1ccccc1N1CCN(C(=O)c2cc(=O)c3cc(C)cc(C)c3o2)CC1`, the Potency is 1.03 µM (active).
The result for `Cn1c(=S)c2[nH]c(SCCN3CCCC3)nc2n(C)c1=O` reads “inactive”.
In the case of `CNC(=S)N/N=C/c1ccco1` it was “inactive”; in that of `CCCCN1C(=O)N(C)C2C1N(C)C(=O)N2CCCC` (configuration not stated), “inactive”.
In the case of `Cc1ccc(C(=O)c2cc([N+](=O)[O-])ccc2N2CCCCC2)c(C)c1` it was 1.03 µM (active).
